Data published in PubChem BioAssay (NCATS).
Several values for one entry are separate records, joined by “and”; a condition that tells them apart may be missing. Equal entries are not always repeated. Results filed as inconclusive are left out. Values without a mark were called inactive. Activity calls are given as the source filed them. Calls come from the whole dose curve; as a rule, active = well fitted inhibition curve with a large enough effect; inconclusive = small, poorly fitted or top-dose-only effect; inactive = flat fitted curve, though single readings scatter.

System: not listed separately
Assay: Drug repurposing screens with cells derived from glioblastoma tumor samples (AID 1345199); note: nearly all actives have a fitted effect of over 40% in size
Settings: GBM patient neurospheres viability, ATP luminescence, 48 h; at 46.1 µM (top of the series); tumour line C
Procedure, shortened: (§1)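 Primary testing used CD133+ neurospheres from four GBM patients, seven concentrations, 48 h exposure and ATP-based viability; confirmation added three slower-growing patient lines.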
% is set by controls: 0 for no effect and ±100 for the full control effect; potency is the fitted concentration of half-maximal effect.

Compound	activity, negative = cell killing
CC1(C)[C@H](C(=O)O)N2C(=O)C[C@H]2S1(=O)=O	9.89%
O=C(O)CCn1c2c(c3ccccc31)C[C@H](NS(=O)(=O)c1ccc(F)cc1)CC2	-18.1%
CCOCC(O)COc1ccc(NC(=O)CC[S+](C)C)cc1 (stereo not given)	-28.1%
CNS(=O)(=O)CCc1ccc2[nH]cc(C3CCN(C)CC3)c2c1	9.59%
Cc1cc(NS(=O)(=O)c2ccc(N)cc2)no1	7.15%
O=NN(CCCl)C(=O)NC1CCCCC1	-16.6%
CNCC[C@H](Oc1cccc2ccccc12)c1cccs1	-0.487%
Cn1nnc2c(C(N)=O)ncn2c1=O	-14.3%
OC(Cn1cncn1)(Cn1cncn1)c1ccc(F)cc1F	-6.89%
CC1=NN(c2ccccc2)C(=O)C1	-6.42%
C[C@@H]1CN(c2c(F)c(N)c3c(=O)c(C(=O)O)cn(C4CC4)c3c2F)C[C@H](C)N1	-3.77%
CCN(C)C(=O)Oc1cccc([C@H](C)N(C)C)c1	-30%
Cc1ncc([N+](=O)[O-])n1CCO	12.6%
CN1CCN(c2c(F)cc3c(=O)c(C(=O)O)cn4c3c2OCN4C)CC1	18%
CN(CCOc1ccc(CC2SC(=O)NC2=O)cc1)c1ccccn1 (stereo not given)	15.3%
Cc1nnc(NS(=O)(=O)c2ccc(N)cc2)s1	5.44%
Cc1noc(NS(=O)(=O)c2ccc(N)cc2)c1C	-22.2% and -6.01%
C#CCN[C@@H]1CCc2ccccc21	-23.8%
CCCN[C@H]1CCc2nc(N)sc2C1	-13%
CC[C@H](NC(C)C)[C@H](O)c1ccc(O)c2[nH]c(=O)ccc12	18.7%
O=C(O)c1cc(=O)[nH]c(=O)[nH]1	-0.704%
NCCCC(O)(P(=O)(O)O)P(=O)(O)O	-10.2%
COc1nc(N)nc2c1ncn2[C@@H]1O[C@H](CO)[C@@H](O)[C@@H]1O	-10.9%

System: astro (control astrocytes)
Assay: as above
Settings: viability, ATP luminescence, 48 h; series mostly up to 45.9 µM; activity, negative = cell killing: at the top concentration
Procedure, shortened: as §1

Compound	activity, negative = cell killing	Potency
CC1(C)[C@H](C(=O)O)N2C(=O)C[C@H]2S1(=O)=O	4.13%	
O=C(O)CCn1c2c(c3ccccc31)C[C@H](NS(=O)(=O)c1ccc(F)cc1)CC2	-15.2%	
CCOCC(O)COc1ccc(NC(=O)CC[S+](C)C)cc1 (stereo not given)	-7.14%	
Cc1cccc(Nc2ccncc2S(=O)(=O)NC(=O)NC(C)C)c1	-20.9% [at 21.2 µM]	
CNS(=O)(=O)CCc1ccc2[nH]cc(C3CCN(C)CC3)c2c1	-12.1%	
CC(C)(C)NC(=O)[C@H]1CC[C@H]2[C@@H]3CC[C@H]4NC(=O)C=C[C@]4(C)[C@H]3CC[C@]12C	-13.6% [at 21.2 µM]	
C[C@@H]1C[C@H]2[C@@H]3CCC4=CC(=O)C=C[C@]4(C)[C@@]3(Cl)[C@@H](O)C[C@]2(C)[C@@]1(OC(=O)c1ccco1)C(=O)CCl	-17.9% [at 21.2 µM]	
Cc1cc(NS(=O)(=O)c2ccc(N)cc2)no1	-15.5%	
O=NN(CCCl)C(=O)NC1CCCCC1	-15.9%	
CNCC[C@H](Oc1cccc2ccccc12)c1cccs1		28.2 µM (active)
COc1cnc(NS(=O)(=O)c2ccc(N)cc2)nc1	-13.3% [at 21.2 µM]	
Cn1nnc2c(C(N)=O)ncn2c1=O	-10%	
OC(Cn1cncn1)(Cn1cncn1)c1ccc(F)cc1F	-2.05%	
CCOC(=O)c1ccc(OC(=O)CCCCCN=C(N)N)cc1	-1.76% [at 21.2 µM]	
CC1=NN(c2ccccc2)C(=O)C1	-23.8%	
C[C@@H]1CN(c2c(F)c(N)c3c(=O)c(C(=O)O)cn(C4CC4)c3c2F)C[C@H](C)N1	-15.1%	

Compound	activity, negative = cell killing	Potency
CCN(C)C(=O)Oc1cccc([C@H](C)N(C)C)c1	-11.5%	
Cc1ncc([N+](=O)[O-])n1CCO	-2.47%	
CN1CCN(c2c(F)cc3c(=O)c(C(=O)O)cn4c3c2OCN4C)CC1	-11.5%	
CN(CCOc1ccc(CC2SC(=O)NC2=O)cc1)c1ccccn1 (stereo not given)	-23.3%	
Cc1onc(-c2ccccc2Cl)c1C(=O)N[C@@H]1C(=O)N2[C@@H]1SC(C)(C)[C@@H]2C(=O)O	-8.78% [at 21.2 µM]	
Nc1ccc(S(=O)(=O)Nc2ccccn2)cc1	-10.9% [at 21.2 µM]	
C#CCN[C@@H]1CCc2ccccc21	-1.84%	
CCCN[C@H]1CCc2nc(N)sc2C1	-6.2%	
NS(=O)(=O)c1cc2c(cc1Cl)NC(C(Cl)Cl)NS2(=O)=O (stereo not given)	-15.9% [at 21.2 µM]	
CC[C@H](NC(C)C)[C@H](O)c1ccc(O)c2[nH]c(=O)ccc12	-20.2%	
Cn1c(=O)c2c(ncn2CC(O)CO)n(C)c1=O (stereo not given)	-3.8% [at 21.2 µM]	
CO[C@@H]1[C@@H](OC(N)=O)[C@@H](O)[C@H](Oc2ccc3c(O)c(NC(=O)c4ccc(O)c(CC=C(C)C)c4)c(=O)oc3c2C)OC1(C)C	-9.42% [at 21.2 µM]	
NCCCC(O)(P(=O)(O)O)P(=O)(O)O	2.1%	
CCn1cc(C(=O)O)c(=O)c2cc(F)c(N3CCNCC3)nc21	-8.93% [at 21.2 µM]	
COc1nc(N)nc2c1ncn2[C@@H]1O[C@H](CO)[C@@H](O)[C@@H]1O	-14.9%	
COc1ccccc1OCC(O)COC(N)=O (stereo not given)	-14.1% [at 21.2 µM]	
